Measurements from PubChem BioAssay (Tox21).
Where “and” joins values, the source holds several entries; their conditions need not be identical. Equal values may be shown once. Records with an inconclusive call do not appear. Where a call stands in place of a potency, no number is given. Where a structure was tested more than once in an assay, its records may differ in their call. Calls of active or inactive are those of the source. Calls come from the whole dose curve; as a rule, active = well fitted cell-killing curve with a large enough effect in the repeat runs; inconclusive = weak or mixed curves, or effect the other way; inactive = flat fitted curve, though single readings scatter.

assay: qHTS assay to identify small molecule that activate the aryl hydrocarbon receptor (AhR) signaling pathway - cell viability counter screen (AID 743086); settings: HepG2-AhR-luc viability, CellTiter-Fluor, 24 h; series mostly up to 70.3 µM; note: nearly all actives have a fitted effect of over 45% in size;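 for viability change, negative = cytotoxic: HepG2 liver cells carrying the AhR DRE luciferase reporter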
Excerpt: U.S. Tox21 Program National Center for Advancing Translational Sciences [NCATS] NIH Chemical Genomics Center [NCGC] U.S. Environmental Protection Agency [EPA] National Institutes of Environmental Health Sciences [NIEHS] National Toxicology Program [NTP] U.S. Food and Drug Administration [FDA] Tox21 Assay overview: The Aryl hydrocarbon Receptor (AhR), a member of the family of basic helix-loop-helix transcription factors, is crucial to adaptive responses to environmental changes. AhR mediates cellular responses to environmental pollutants such as aromatic hydrocarbons through induction of phase I and II enzymes but also interacts with other nuclear receptor signaling pathways A cell based HepG2-AhR-luc assay (HG2L7.5c1 cell line, developed by Dr. Michael S. Denison, University of California at Davis) was used to assess the activation of AhR. HepG2 (human hepatocellular carcinoma) cells were stably transfected with an Ah receptor-responsive firefly luciferase reporter gene plasmid containing 20 dioxin responsive elements and luciferase reporter gene. Increased luciferase activity can be used to identify the compounds that induce AhR activation. The cytotoxicity of the compounds screened against the HepG2-AhR-luc cell line was tested in parallel by measuring the cell viability using CellTiter-Fluor assay in the same wells.
Tox21 Assay Protocol Summary: 4000 cells in 5 uL/well were dispensed into white wall/solid bottom 1536-well plates using a Multidrop Combi (Thermo Fisher Scientific Inc., Waltham, MA) dispenser. After the assay plates were incubated at 37C for 5 h, 23 nL of compound or DMSO vehicle was transferred to the assay plates by a pintool station (Kalypsys, San Diego, CA). The plates were incubated at 37C for 24 hr. For cell viability measurement, 1 ul/well of CellTiter-Fluor reagent (Promega, Madison, WI) was added into the assay plates using a Flying Reagent Dispenser (FRD) (Aurora Discovery, CA),and then the assay plates were incubated at 37C for 30 min. The fluorescence intensity in the plates was measured using a ViewLux plate reader (PerkinElmer, Shelton, CT), followed by the addition of 4 uL of ONE-Glo Luciferase Assay reagent (Promega) using an FRD (Aurora Discovery). After the assay plates were incubated at room temperature for 30 min, luminescence intensity was measured using a ViewLux plate reader (Perkin Elmer).
Potency is the fitted concentration of half-maximal effect.

| Compound | Potency | viability change, negative = cytotoxic |
| --- | --- | --- |
| Clc1ccc(C2(Cn3cncn3)OCCO2)c(Cl)c1 | inactive | – |
| O=c1c2ccccc2c(=O)c2c1cc(Cl)c1[nH]c3c([nH]c12)c(Cl)cc1c(=O)c2ccccc2c(=O)c13 | inactive | – |
| CCC(C)c1cccc(C(C)CC)c1O (stereo not given) | inactive | – |
| [O]=[Cr][O][Cr]=[O] | inactive | – |
| CNC(=O)Oc1cc(C)cc(C(C)C)c1 | inactive | – |
| CCCC[N+]1(C)CCCC1 (tested in a mixture with another compound) | inactive | – |
| C=CC(=C)C | inactive | – |
| Cc1ccc2cc3c(ccc4ccccc43)c3c2c1CC3 | inactive | – |
| CC(Cl)CCl (stereo not given) | inactive | – |
| CCn1cc[n+](C)c1 (tested in a mixture with another compound) | inactive | – |
| CC[C@H](C)[C@H]1O[C@]2(C=C[C@@H]1C)C[C@@H]1C[C@@H](C/C=C(\C)[C@@H](O[C@H]3C[C@H](OC)[C@@H](O[C@H]4C[C@H](OC)[C@@H](NC)[C@H](C)O4)[C@H](C)O3)[C@@H](C)/C=C/C=C3\CO[C@@H]4[C@H](O)C(C)=C[C@@H](C(=O)O1)[C@]34O)O2 | 4.33 µM (active) | – |
| [O]=[Cr](=[O])([OH])[O][Cr](=[O])(=[O])[OH] | inactive | – |
| CN | inactive | – |
| O.O.O.O.O.O.O=S(=O)([O-])[O-].[Ni+2] | inactive | – |
| Cc1cnc2c(C(=O)O)c(Cl)ccc2c1 | inactive | – |
| N#CSCc1ccccc1 | inactive | – |
| CCNc1nc(NC(C)C(C)C)nc(SC)n1 (stereo not given) | inactive | – |
| Oc1ccc([C@H]2CNCc3c2ccc(O)c3O)cc1O | inactive | – |
| O=C(NC(=O)c1ccccc1Cl)Nc1ccc(OC(F)(F)F)cc1 | inactive | – |
| CC1CCCC1 | inactive | – |

| Compound | Potency | viability change, negative = cytotoxic |
| --- | --- | --- |
| CCC[CH2][Sn]([CH2]CCC)([CH2]CCC)[O][Sn]([CH2]CCC)([CH2]CCC)[CH2]CCC | 2.67 µM (active) | – |
| CCCCN(CCCC)C(=S)S | inactive | – |
| CCCCON=O | inactive | – |
| O=[N+]([O-])c1ccc(Cl)c(Cl)c1Cl | inactive | – |
| C[C@]12C/C(=C/O)C(=O)C[C@@H]1CC[C@@H]1[C@@H]2CC[C@@]2(C)[C@H]1CC[C@]2(C)O | inactive | – |
| Cc1ccccc1OP(=O)(Oc1ccccc1C)Oc1ccccc1C | inactive | – |
| ClC1(Cl)C2(Cl)C3(Cl)C4(Cl)C(Cl)(Cl)C5(Cl)C3(Cl)C1(Cl)C5(Cl)C24Cl (stereo not given) | inactive | – |
| CCCCN(CCCC)C(=S)[S-].CCCCN(CCCC)C(=S)[S-].[Ni+2] | inactive | – |
| CN(C)c1ccc(N)cc1 | 66.9 µM (active) | – |
| CCN(CC)C(=S)S | inactive and 19.2 µM (active) and 30.6 µM (active) | – |
| O=C1C[C@@H]2OCC=C3CN4CC[C@]56c7ccccc7N1[C@H]5[C@H]2[C@H]3C[C@H]46 | inactive | – |
| Cc1c([N+](=O)[O-])c(C)c([N+](=O)[O-])c(C(C)(C)C)c1[N+](=O)[O-] | inactive | – |
| O=Cc1ccccc1 | inactive | – |
| CCCCCON=O | inactive | – |
| CC(=O)[O-].CC(=O)[O-].CC(=O)[O-].[Sb+3] | – | 5.29% [at 8.47 µM] (inactive) |
| CCCCCCCc1ccc(O)cc1 | inactive | – |
| ClSC(Cl)(Cl)Cl | inactive | – |
| CC(Cc1ccc(OCC(=O)O)cc1)NCC(O)c1csc(C(F)(F)F)n1 (stereo not given) | inactive | – |
| Clc1cc(Cl)c(-c2cc(Cl)c(Cl)cc2Cl)cc1Cl | inactive | – |
| CCNS(=O)(=O)C(F)(F)C(F)(F)C(F)(F)C(F)(F)C(F)(F)C(F)(F)C(F)(F)C(F)(F)F | inactive | – |
